Assay results published in the supplement of paper PMC12024529.

These molecules were tested on HEK293 WT BDD-FVIII-Gluc (assay: secreted FVIII-Gluc luciferase Z-score vs DMSO control; higher = more FVIII-Gluc secretion). Conditions: 5 µM.
Method: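 Natural plant-compound library (480 compounds, ST catalogue IDs) screened on HEK293 cells stably expressing WT BDD-FVIII-Gaussia luciferase fusion at 5 µM. Secreted Gluc activity in the medium is given as a Z-score relative to DMSO controls.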
In the case of `COc1ccc2c(c1OC)C(=O)O[C@@H]2[C@H]1c2c(cc3c(c2OC)OCO3)CCN1C`, the “secreted FVIII-Gluc luciferase Z-score” value is reported as -0.0362.
In the case of `NCCC(=O)N[C@@H](Cc1cnc[nH]1)C(=O)O`, the “secreted FVIII-Gluc luciferase Z-score” value is reported as -1.31.
For `O=c1c(O)c(-c2cccc(O)c2)oc2ccccc12`, the “secreted FVIII-Gluc luciferase Z-score” value was -0.392.
`CNC[C@H](O)c1ccc(O)c(O)c1` was tested, and the “secreted FVIII-Gluc luciferase Z-score” value was 0.948.
With `NCCc1cnc[nH]1` the “secreted FVIII-Gluc luciferase Z-score” value was 0.378.
With `COc1ccc(-c2coc3ccc(OC4OC(COC(C)=O)C(OC(C)=O)C(OC(C)=O)C4OC(C)=O)cc3c2=O)cc1` (centres undefined) the “secreted FVIII-Gluc luciferase Z-score” value was -1.1.
For `O=c1c(-c2ccc(O[C@@H]3O[C@H](CO)[C@@H](O)[C@H](O)[C@H]3O)cc2)coc2cc(O)cc(O)c12`, the “secreted FVIII-Gluc luciferase Z-score” value was 0.683.
For `CCC(C)C(=O)O[C@H]1C[C@@H](C)C=C2C=C[C@H](C)[C@H](CC[C@@H]3C[C@@H](O)CC(=O)O3)[C@H]21` (some centres undefined), the “secreted FVIII-Gluc luciferase Z-score” value was -0.369.
In the case of `CC12CCC3c4ccc(O)cc4CCC3C1CCC2=O` (centres undefined), the “secreted FVIII-Gluc luciferase Z-score” value is reported as 0.301.
For `CC(=O)[C@H]1CC[C@H]2[C@@H]3CCC4=CC(=O)CC[C@]4(C)[C@H]3CC[C@]12C`, the “secreted FVIII-Gluc luciferase Z-score” value was 0.00749.
In the case of `O=C(O)CCCC[C@@H]1SC[C@@H]2NC(=O)N[C@@H]21`, the “secreted FVIII-Gluc luciferase Z-score” value is reported as 0.929.
`CCC(=O)OCC(=O)[C@@]1(OC(=O)CC)[C@@H](C)C[C@H]2[C@@H]3CCC4=CC(=O)C=C[C@]4(C)[C@@]3(F)[C@@H](O)C[C@@]21C` was tested, and the “secreted FVIII-Gluc luciferase Z-score” value was 3.76.
With `N[C@H](Cc1c[nH]c2ccccc12)C(=O)O` the “secreted FVIII-Gluc luciferase Z-score” value was 0.298.
`NC(=O)NCCC[C@H](N)C(=O)O` was tested, and the “secreted FVIII-Gluc luciferase Z-score” value was -0.102.
For `COC(=O)CC[C@@H](C)[C@H]1CC[C@H]2[C@@H]3CC[C@@H]4C[C@H](O)CC[C@]4(C)[C@H]3C[C@H](O)[C@]12C`, the “secreted FVIII-Gluc luciferase Z-score” value was 0.392.
For `O=C1C[C@H](c2ccccc2)Oc2cc(O)cc(O)c21`, the “secreted FVIII-Gluc luciferase Z-score” value was 0.533.
`CC1(C)CC[C@]2(C(=O)O)CC[C@]3(C)C(=CC[C@@H]4[C@@]5(C)CC[C@H](O)C(C)(C)[C@@H]5CC[C@]43C)[C@@H]2C1` was tested, and the “secreted FVIII-Gluc luciferase Z-score” value was 0.157.
For `N[C@@H](Cc1c[nH]c2ccc(O)cc12)C(=O)O`, the “secreted FVIII-Gluc luciferase Z-score” value was 0.43.
In the case of `Cc1cc(O)c2c(c1)C(=O)c1cc(O)cc(O)c1C2=O`, the “secreted FVIII-Gluc luciferase Z-score” value is reported as -0.0482.
`CC(=O)[C@@H]1[C@H]2[C@H](C(=O)[C@H]3OC[C@@H]2O3)[C@H]2C=Cc3ccccc3N21` was tested, and the “secreted FVIII-Gluc luciferase Z-score” value was 0.187.
For `O=c1cc(-c2ccc(O)c(O)c2)oc2cc(OC3OC(CO)C(O)C(O)C3O)cc(O)c12` (centres undefined), the “secreted FVIII-Gluc luciferase Z-score” value was -0.168.
With `C[C@]12CCC(=O)C=C1CC[C@@H]1[C@@H]2[C@@H](O)C[C@@]2(C)[C@H]1CC[C@]2(O)C(=O)CO` the “secreted FVIII-Gluc luciferase Z-score” value was 4.35.
With `CC[C@]12CCCN3CCc4c(n(c5ccccc45)C(=O)C1)C32` (some centres undefined) the “secreted FVIII-Gluc luciferase Z-score” value was 0.363.
`Cc1c(-c2c(C)c(=O)c3c(C(C)C)c(=O)c(=O)c(C=O)c-3c2=O)c(O)c2c(C=O)c(O)c(O)c(C(C)C)c2c1O` was tested, and the “secreted FVIII-Gluc luciferase Z-score” value was -0.893.
With `COc1ccc2c3c1O[C@H]1C[C@@H](O)C=CC31CCN(C)C2` (some centres undefined) the “secreted FVIII-Gluc luciferase Z-score” value was 0.116.
For `COc1cc(CNC(=O)CCCC/C=C/C(C)C)ccc1O`, the “secreted FVIII-Gluc luciferase Z-score” value was -0.484.
With `CCCCCCCCCCCC1=C(O)C(=O)C=C(O)C1=O` the “secreted FVIII-Gluc luciferase Z-score” value was 0.529.
In the case of `Nc1nc2c(ncn2[C@@H]2O[C@H](CO)[C@@H](O)[C@H]2O)c(=O)[nH]1`, the “secreted FVIII-Gluc luciferase Z-score” value is reported as 1.04.
`C=C(C)[C@H]1CC=C(C)C(=O)C1` was tested, and the “secreted FVIII-Gluc luciferase Z-score” value was 0.764.
`O=C1c2c(O)cc(O)cc2OC(c2ccc(O)c(O)c2)C1O` (centres undefined) was tested, and the “secreted FVIII-Gluc luciferase Z-score” value was -0.135.
For `C[C@@H]1O[C@@H](OC[C@H]2O[C@@H](Oc3c(-c4cccc(O)c4O)oc4cc(O)cc(O)c4c3=O)[C@H](O)[C@@H](O)[C@@H]2O)[C@H](O)[C@H](O)[C@H]1O`, the “secreted FVIII-Gluc luciferase Z-score” value was 1.27.
`COc1ccc2c(c1)[C@@]1(C)CCC[C@](C)(CO)C1CC2` (some centres undefined) was tested, and the “secreted FVIII-Gluc luciferase Z-score” value was 0.437.
`CC1=CC(=O)C2=C(C)CCC3C(C)C(=O)OC3C12` (centres undefined) was tested, and the “secreted FVIII-Gluc luciferase Z-score” value was 0.0708.
In the case of `C=C[C@@]1(C)C=C2CC[C@@H]3[C@](C)(CCC[C@@]3(C)C(=O)O)[C@H]2CC1`, the “secreted FVIII-Gluc luciferase Z-score” value is reported as -0.481.
`C/C(=C\COc1cc(=O)[nH]c2ccccc12)CCC(O)C(C)(C)O` (centres undefined) was tested, and the “secreted FVIII-Gluc luciferase Z-score” value was -0.128.
In the case of `CN1CCc2cc3c(cc2C(=O)Cc2ccc4c(c2C1)OCO4)OCO3`, the “secreted FVIII-Gluc luciferase Z-score” value is reported as -0.0429.
In the case of `COc1ccc2c(OC)c3ccoc3nc2c1OC`, the “secreted FVIII-Gluc luciferase Z-score” value is reported as 0.816.
With `CO[C@H]1/C=C/O[C@@]2(C)Oc3c(C)c(O)c4c(O)c(cc(O)c4c3C2=O)NC(=O)/C(C)=C\C=C\[C@H](C)[C@H](O)[C@@H](C)[C@@H](O)[C@@H](C)[C@H](OC(C)=O)[C@@H]1C` the “secreted FVIII-Gluc luciferase Z-score” value was -0.224.
With `c1coc(CNc2ncnc3nc[nH]c23)c1` the “secreted FVIII-Gluc luciferase Z-score” value was 0.193.
